Test results as given in PubChem BioAssay (Tox21).
Records with an inconclusive call do not appear. Activity calls are given as the source filed them. Calls follow the shape of the dose curve; as a rule, active = well fitted curve in the direction sought with a large enough effect in the repeat runs; inconclusive = weak or mixed curves; inactive = no such curve, though single readings can be large; an effect the other way counts as inactive or inconclusive.

Assay: A CellTox Green Cytotoxicity Assay to monitor cytotoxicity in HEK293 cells - 0 hour (AID 1224869)
Settings: CellTox Green fluorescence; series mostly up to 76.8 µM; cytotoxicity: at the top concentration
Summary of the method: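 Each value comes from one timepoint of a single continuous run in which HEK293 cells with CellTox Green were exposed to compound for up to 40 h at 37 C, dye fluorescence rising with cell death.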
% is scaled to controls: 0 for no effect and ±100 for the full control effect; potency is read from the fitted curve at half-maximal effect.
Also: nearly all actives have a fitted effect of over 50% in size.

Row | SMILES | cytotoxicity | Potency
1 | CN1CCN(CCCN2c3ccccc3Sc3ccc(C(F)(F)F)cc32)CC1 | 0.56% [at 35.3 µM] (inactive) | 
2 | O=C(CCN1CCC(c2ccccc2)C1)c1ccc2c(c1)OCCO2 (stereo unspecified) | 0.328% [at 35.3 µM] (inactive) | 
3 | N#Cc1ccc(C/C(=N/NC(=O)Nc2ccc(OC(F)(F)F)cc2)c2cccc(C(F)(F)F)c2)cc1 | 10.5% (inactive) | 
4 | Oc1cccc2c(O)cccc12 | 0.717% (inactive) | 
5 | CCCC(=O)c1cc(O)c(O)cc1O | 2.17% (inactive) | 
6 | CC(C=O)c1ccccc1 (stereo unspecified) | -7.58% (inactive) | 
7 | O=C(N[C@H](CO)[C@H](O)c1ccc([N+](=O)[O-])cc1)C(Cl)Cl | -3.72% (inactive) | 
8 | C=CCc1cc(S(=O)(=O)c2ccc(O)c(CC=C)c2)ccc1O | 0.212% (inactive) | 
9 | N#Cc1nc(Cl)c(Cl)c(Cl)c1Cl | 1.49% (inactive) | 
10 | c1ccc(-c2ccccc2-c2ccccc2)cc1 | 1.6% (inactive) | 
11 | Nc1cccnc1N | 4.6% (inactive) | 
12 | COc1cc([C@@H]2c3cc4c(cc3[C@@H](O[C@@H]3O[C@@H]5CO[C@@H](C)O[C@H]5[C@H](O)[C@H]3O)[C@H]3COC(=O)[C@H]23)OCO4)cc(OC)c1O | 4.41% (inactive) | 
13 | CC(Cc1ccc(O)c(O)c1)C(C)Cc1ccc(O)c(O)c1 (stereo unspecified) | -8.97% (inactive) | 
14 | CCN(CCC#N)c1ccc(N=Nc2ccc([N+](=O)[O-])cc2)cc1 | -8.57% (inactive) | 
15 | CN1CCN(CCCN2c3ccccc3Sc3ccc(Cl)cc32)CC1 | 0.531% [at 35.3 µM] (inactive) | 
16 | O=C1OC(O)C(C(Cl)Cl)=C1Cl (stereo unspecified) | -0.406% (inactive) | 
17 | Nc1ccc(Oc2cccc(Oc3ccc(N)cc3)c2)cc1 | -5.95% (inactive) | 
18 | Cc1ccc(C2OC[C@@H]3OC(c4ccc(C)cc4)O[C@H]([C@H](O)CO)[C@@H]3O2)cc1 (stereo partly specified) | 23.2% (inactive) | 

Row | SMILES | cytotoxicity | Potency
19 | CN(C/C=C/c1ccccc1)Cc1cccc2ccccc12 |  | 19 µM (active)
20 | CN1CC[C@H](c2c(O)cc(O)c3c(=O)cc(-c4ccccc4Cl)oc23)[C@H](O)C1 | 0.213% [at 35.3 µM] (inactive) | 
21 | CSc1nnc(C(C)(C)C)c(=O)[nH]1 | 0.0976% (inactive) | 
22 | CCN(CC)c1ccc2c(c1)Oc1cc(N(CC)CC)ccc1C21OC(=O)c2ccccc21 |  | 19 µM (active)
23 | NCc1cccc(C2CCN(C(=O)c3ccc(C#Cc4ccccc4F)o3)CC2)c1 | -2.19% (inactive) | 
24 | COc1cc(/C=C/C(=O)CC(=O)/C=C/c2ccc(O)c(OC)c2)ccc1O |  | 22 µM (active)
25 | O=C1c2ccccc2C(=O)c2c(Cl)cccc21 | -8.61% [at 35.3 µM] (inactive) | 
26 | Cc1ccc(Cl)c(N)c1Cl | 0.549% (inactive) | 
27 | CC1=C(/C=C/C(C)=C/C=C/C(C)=C\C(=O)O)C(C)(C)CCC1 | 1.92% (inactive) | 
28 | CCCCCCCCCCCCCCCCCCNC(=O)OC1CCN(C(=O)OC[C@H](COC(=O)N(Cc2cccc[n+]2CC)C(=O)c2ccccc2OC)OC)CC1 | 0.098% [at 35.3 µM] (inactive) | 
29 | CC(C)c1ccc2sc3ccccc3c(=O)c2c1 | -3.12% (inactive) | 
30 | CCCCCCCCCCCCN1CCCC1=O | 10% (inactive) | 
31 | CC/C=C\C/C=C\C/C=C\CCCCCCCC(=O)OC | -8.84% (inactive) | 
32 | CC(=O)Nc1ccc(N=Nc2cc(C)ccc2O)cc1 | -2.56% (inactive) | 
33 | c1ccc(-c2ccc(C(c3ccccc3)n3ccnc3)cc2)cc1 (stereo unspecified) | 4.27% [at 35.3 µM] (inactive) | 
34 | C=CC(=O)OCC(Br)CBr (stereo unspecified) | 4.37% (inactive) | 
35 | CCCCC/C=C\C=C\C(=O)OCC | -1.76% (inactive) | 
36 | O=C(Cl)c1ccc(Cl)cc1Cl | 14.1% (inactive) | 

Assay: qHTS RealTime-Glo MT Cell Viability Assay in HepG2 cells - 40 hour (AID 1224870)
Settings: RealTime-Glo luminescence; series mostly up to 76.8 µM; activity change, negative = cytotoxic: at the top concentration
Summary of the method: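 HepG2 cells (600/well) mixed with RealTime-Glo MT reagent, settled 5 h at 37 C/5% CO2 before compound addition. Nonlytic NanoLuc luminescence from viable-cell prosubstrate reduction read repeatedly during 40 h treatment at 37 C.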

Row | SMILES | Potency | activity change, negative = cytotoxic
37 | O=C(CCN1CCC(c2ccccc2)C1)c1ccc2c(c1)OCCO2 (stereo unspecified) | 21.3 µM (active) | 
38 | Oc1cccc2c(O)cccc12 |  | 8.59% (inactive)
39 | CCCC(=O)c1cc(O)c(O)cc1O |  | -5.29% (inactive)
40 | CC(C=O)c1ccccc1 (stereo unspecified) |  | 4.58% (inactive)
41 | O=C(N[C@H](CO)[C@H](O)c1ccc([N+](=O)[O-])cc1)C(Cl)Cl |  | 8.54% (inactive)
42 | N#Cc1nc(Cl)c(Cl)c(Cl)c1Cl | 17.4 µM (active) | 
43 | c1ccc(-c2ccccc2-c2ccccc2)cc1 |  | 16% (inactive)
44 | Nc1cccnc1N |  | -0.628% (inactive)
45 | COc1cc([C@@H]2c3cc4c(cc3[C@@H](O[C@@H]3O[C@@H]5CO[C@@H](C)O[C@H]5[C@H](O)[C@H]3O)[C@H]3COC(=O)[C@H]23)OCO4)cc(OC)c1O |  | -24.5% (inactive)
46 | CCN(CCC#N)c1ccc(N=Nc2ccc([N+](=O)[O-])cc2)cc1 |  | 14.5% (inactive)
47 | C1=CCCC1 |  | 14.9% (inactive)
48 | Nc1ccc(Oc2cccc(Oc3ccc(N)cc3)c2)cc1 |  | -0.937% (inactive)
49 | Cc1ccc(C2OC[C@@H]3OC(c4ccc(C)cc4)O[C@H]([C@H](O)CO)[C@@H]3O2)cc1 (stereo partly specified) |  | -1.69% (inactive)
50 | CN1CC[C@H](c2c(O)cc(O)c3c(=O)cc(-c4ccccc4Cl)oc23)[C@H](O)C1 |  | -26.9% [at 35.3 µM] (inactive)
51 | CSc1nnc(C(C)(C)C)c(=O)[nH]1 |  | 0.656% (inactive)
52 | CCN(CC)c1ccc2c(c1)Oc1cc(N(CC)CC)ccc1C21OC(=O)c2ccccc21 |  | -8.98% [at 35.3 µM] (inactive)
53 | O=C1c2ccccc2C(=O)c2c(Cl)cccc21 |  | 20.1% [at 35.3 µM] (inactive)
54 | CC1=C(/C=C/C(C)=C/C=C/C(C)=C\C(=O)O)C(C)(C)CCC1 |  | -1.03% (inactive)
55 | CC(C)c1ccc2sc3ccccc3c(=O)c2c1 |  | -8.97% (inactive)
56 | CCCCCCCCCCCCN1CCCC1=O |  | -21% (inactive)
57 | CC/C=C\C/C=C\C/C=C\CCCCCCCC(=O)OC |  | 12.9% (inactive)
58 | CC(=O)Nc1ccc(N=Nc2cc(C)ccc2O)cc1 |  | -4.36% (inactive)
59 | c1ccc(-c2ccc(C(c3ccccc3)n3ccnc3)cc2)cc1 (stereo unspecified) |  | -14.8% [at 35.3 µM] (inactive)
60 | C=CC(=O)OCC(Br)CBr (stereo unspecified) |  | -3.99% (inactive)
61 | CCCCC/C=C\C=C\C(=O)OCC | 51 µM (active) | 
